Tested on: Vero E6 infected with SARS-CoV-2
Assay: inhibition of SARS-CoV-2 cytopathic effect; higher = more antiviral protection, active = above 15
Conditions: 48 h

Measured: inhibition of SARS-CoV-2 cytopathic effect

CN(C)C(=O)Oc1cc(OC(=O)N(C)C)cc(C(O)CNC(C)(C)C)c1 (stereo not given) [bambuterol]
inactive: 1 nM -2.95% | 8.33 nM -0.79% | 100 nM -1.68% | 833.33 nM -1.56% | 10000 nM -1.86%

Cc1cc(C)cc(C(=O)NOCCCCCC(=O)NO)c1
inactive: 1 nM 2.07% | 8.33 nM -0.95% | 100 nM -1.04% | 833.33 nM -9.5% | 10000 nM -23.1%

O=C(Nc1ccncc1)C(=O)c1cn(Cc2ccc(Cl)cc2)c2ccccc12 [indibulin]
inactive: 1 nM 1.08% | 8.33 nM 1.94% | 100 nM 0.77% | 833.33 nM 0.68% | 10000 nM -6.21%

COc1c(C)cnc(Cn2cnc3c(Cl)nc(N)nc32)c1C
inactive: 1 nM -0.38% | 8.33 nM 2.24% | 100 nM 0.07% | 833.33 nM 3.31% | 10000 nM 6.01%

C[C@]1(O)C[C@@H](c2nc(-c3ccc4ccc(-c5ccccc5)nc4c3)c3c(N)nccn32)C1 [linsitinib]
inactive: 1 nM 1.22% | 8.33 nM -0.2% | 100 nM -1.12% | 833.33 nM 0.58% | 10000 nM 1.2%

CC(=O)NC[C@H]1CN(c2ccc(-c3ccc(CNCc4cnn[nH]4)cc3)c(F)c2)C(=O)O1 [radezolid]
inactive: 1 nM -1.38% | 8.33 nM 0.58% | 100 nM 2.16% | 833.33 nM -0.64% | 10000 nM 2.43%

O=C(NCCN1CCCCC1)c1ccc(I)cc1 [N-[2-(piperidinylamino)ethyl]-4-iodobenzamide]
inactive: 1 nM 0.64% | 8.33 nM 2% | 100 nM -0.15% | 833.33 nM -2.57% | 10000 nM -1.77%

Cc1ncc(Cl)cc1NCc1ccc(C(=O)N[C@@H](CC2CCCC2)C(=O)NC2CC2)s1
inactive: 1 nM 2.43% | 8.33 nM 0.35% | 100 nM -0.53% | 833.33 nM -0.57% | 10000 nM -2.59%

CC(C)(C)NC[C@H](O)COc1nsnc1N1CCOCC1 [timolol]
inactive: 1 nM -1.77% | 8.33 nM 0.61% | 100 nM -1.85% | 833.33 nM 3.77% | 10000 nM 0.96%

O=C(Nc1cccc(Cl)c1)Nc1ncc(CCNc2ncnc3ccsc23)s1
inactive: 1 nM 0.21% | 8.33 nM 0.43% | 100 nM 3.34% | 833.33 nM -0.89% | 10000 nM -1.37%

O=C(Nc1ccc(OC(F)(F)F)cc1)c1sccc1NCc1ccnc2ccccc12
inactive: 1 nM -2.32% | 8.33 nM 3.56% | 100 nM 4.81% | 833.33 nM 4.77% | 10000 nM 5.44%

Cc1ccccc1C(=O)Nc1ccc(C(=O)N2CCCC(O)c3cc(Cl)ccc32)c(C)c1 (stereo not given) [tolvaptan]
inactive: 1 nM 1.52% | 8.33 nM 1.94% | 100 nM 0.74% | 833.33 nM -1.55% | 10000 nM 1.54%

COc1c(-c2ccc3cc(NS(C)(=O)=O)ccc3c2)cc(-n2ccc(=O)[nH]c2=O)cc1C(C)(C)C [dasabuvir]
inactive: 1 nM 1.02% | 8.33 nM -0.41% | 100 nM 0.27% | 833.33 nM 1.41% | 10000 nM 2.61%

CCN1CCCC1=O [1-ethyl-2-pyrrolidone]
inactive: 1 nM -1.68% | 8.33 nM 2.91% | 100 nM 3.54% | 833.33 nM -0.7% | 10000 nM -2.48%

O=C(NC(O)C(Cl)(Cl)Cl)NC(O)C(Cl)(Cl)Cl (stereo not given) [dicloralurea]
inactive: 1 nM -4.23% | 8.33 nM -2.71% | 100 nM -0.82% | 833.33 nM -3.4% | 10000 nM -4.69%

O=C1NC(=O)C(=Cc2ccc(-c3ccc(F)cc3)o2)S1 (stereo in doubt)
inactive: 1 nM -2.32% | 8.33 nM 0.24% | 100 nM -0.68% | 833.33 nM 0.32% | 10000 nM 1.47%

Cc1cn([C@H]2O[C@@H](CO)[C@H](O)[C@H]2F)c(=O)[nH]c1=O [clevudine]
inactive: 1 nM 3.12% | 8.33 nM -0.16% | 100 nM 1.71% | 833.33 nM 2.27% | 10000 nM 1.38%

CCc1ccc(CCOc2ccc(CC3SC(=O)NC3=O)cc2)nc1 (stereo not given) [pioglitazone]
inactive: 1 nM -1.62% | 8.33 nM 1.34% | 100 nM 1.49% | 833.33 nM -8.11% | 10000 nM 1.27%

CCCCCCCCCCCCCCCCNc1ccc(C(=O)O)cc1 [cetaben]
inactive: 1 nM 2.02% | 8.33 nM 3.28% | 100 nM 1.52% | 833.33 nM 1.67% | 10000 nM -2.46%

— the supplement of paper PMC13380429
